The values that follow come from the supplement of paper PMC7366291.

Common to all, as to details: 25 µM; exposure: 24-48 hpf
Assay [1] relates to Danio rerio Tg(wt1b:EGFP) embryo, pronephros. Briefly: glomerular separation, fold change vs DMSO control; higher = glomeruli further apart (abnormal). In short, it runs like this:
(§1)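 Dechorionated Tg(wt1b:EGFP) zebrafish embryos were incubated at 28.5°C from 24 to 48 hpf with 25 μM compound in HEPES-buffered E3 containing 0.5% DMSO and 0.003% PTU. Distances and angles between 16 manually set points on maximum projections of dorsal pronephros images were measured in Fiji, with values over 2 SD from the feature mean excluded. Each feature is a fold change relative to the mean of same-day DMSO-treated embryos.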

Assay [2] has the same test system. Nature of the assay: glomerular width (mean of left and right), fold change vs DMSO control; higher = wider glomerulus. In short, it runs like this:
as §1

Assay [3] has the same test system. Briefly: fraction of imaged embryos annotated as normal kidney; higher = less nephrotoxic; extreme values may be limits of the assay. In outline: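 The value given is the share of embryos in each treatment scored as having a normal kidney. To obtain it, dechorionated Tg(wt1b:EGFP) zebrafish embryos were treated from 24 to 48 hpf at 28.5°C with 25 μM compound in 0.5% DMSO, in 5 mM HEPES-buffered E3 with 0.003% PTU. Pronephroi were imaged by widefield fluorescence (470 nm, 10 z-slices), and every embryo was annotated by hand from maximum projections.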

For assay [4] the test system is unchanged. Briefly: pronephric angle neck segment to proximal convoluted tubule (mean of left and right), fold change vs DMSO control; higher = larger pronephric angle. In outline: as §1

Where a name gives a salt, the structure may show the parent alone. ± gives the standard deviation or the standard deviation of the averaged measurements.

On to `CC(C(=O)O)c1ccc(C(=O)c2ccccc2)s1` (stereo not given) [Tiaprofenic acid], for which the glomerular separation in assay [1] came to 1.58 ± 0.4. In assay [2], this compound returned a glomerular width of 1.07 ± 0.067. The “fraction of imaged embryos annotated as normal kidney” value (shortened to “fraction of imaged embryos annotated”) in assay [3] amounted to 0.667. The “pronephric angle neck segment” value in assay [4] worked out at 1.03 ± 0.015.

As to `CC(=O)Nc1ccc(OCC(O)CNC(C)C)cc1` (stereo not given) [Practolol], in assay [1], the glomerular separation came out at 1.01 ± 0.36. Moreover, the glomerular width in assay [2] is 0.986 ± 0.081. Moreover, the “fraction of imaged embryos annotated” value in assay [3] came to 0.833. The “pronephric angle neck segment” value in assay [4] was determined as 1.02 ± 0.051.

`O=C(O)/C=C/c1ccc(Cn2ccnc2)cc1` [Ozagrel hydrochloride] had a glomerular separation in assay [1] of 1.04 ± 0.32. The compound further returned a glomerular width in assay [2] of 1.01 ± 0.032. Moreover, the “fraction of imaged embryos annotated” value in assay [3] turned out to be 0.833. Moreover, the “pronephric angle neck segment” value in assay [4] stood at 0.98 ± 0.011.

As to `NS(=O)(=O)c1cc2c(cc1Cl)NCNS2(=O)=O` [Hydrochlorothiazide], the glomerular separation in assay [1] came to 1.03 ± 0.25. This compound showed a glomerular width in assay [2] of 0.972 ± 0.024. For the same compound, in assay [3], the “fraction of imaged embryos annotated” value stood at 0.833. Also, the “pronephric angle neck segment” value in assay [4] is 0.937 ± 0.013.

`CC1=C(C(=O)O)N2C(=O)[C@@H](NC(=O)[C@H](N)c3ccc(O)cc3)[C@H]2SC1` [Cefadroxil] returned a glomerular separation in assay [1] of 1.23 ± 0.49. Further, the glomerular width in assay [2] was 1.08 ± 0.042. Further, the “fraction of imaged embryos annotated” value in assay [3] amounted to 0.833. Also, the “pronephric angle neck segment” value in assay [4] came to 0.923 ± 0.049.

In assay [1], `CCOC(=O)OC(C)OC(=O)[C@@H]1N2C(=O)[C@@H](NC(=O)[C@H](N)c3ccccc3)[C@H]2SC1(C)C` (stereo not given in full) [Bacampicillin hydrochloride] showed a glomerular separation of 0.948 ± 0.29. This compound registered a glomerular width in assay [2] of 1.01 ± 0.017. In addition, in assay [3], the “fraction of imaged embryos annotated” value came out at 0.917. The “pronephric angle neck segment” value in assay [4] stood at 0.968 ± 0.034.

On to `CCN(CC)CCNc1ccc(CO)c2sc3ccccc3c(=O)c12` [Hycanthone], for which the glomerular separation in assay [1] is 1.12 ± 0.27. The compound also came in with a glomerular width in assay [2] of 0.968 ± 0.052. For the same compound, in assay [3], the “fraction of imaged embryos annotated” value is 0.833. The “pronephric angle neck segment” value in assay [4] stood at 0.977 ± 0.059.

Compound `COC(=O)C1=C(C)NC(C)=C(C(=O)OC)C1c1ccccc1[N+](=O)[O-]` [Nifedipine] had a glomerular separation in assay [1] of 1.1 ± 0.54. Moreover, the glomerular width in assay [2] came to 1.05 ± 0.077. Besides, the “fraction of imaged embryos annotated” value in assay [3] is 0. Also, the “pronephric angle neck segment” value in assay [4] amounted to 1.33 ± 0.09.

In the case of `C#C[C@]1(O)CC[C@H]2[C@@H]3[C@H](C)CC4=C(CCC(=O)C4)[C@H]3CC[C@@]21C` [Tibolone], in assay [1], the glomerular separation stood at 0.915 ± 0.4. This compound showed a glomerular width in assay [2] of 0.908 ± 0.019. Besides, the “fraction of imaged embryos annotated” value in assay [3] stood at 0.75. The “pronephric angle neck segment” value in assay [4] amounted to 0.924 ± 0.078.

In assay [1], `CN(C)CCC[C@@]1(c2ccc(F)cc2)OCc2cc(C#N)ccc21` [Escitalopram oxalate] registered a glomerular separation of 1.13 ± 0.38. The glomerular width in assay [2] was 0.9778 ± 0.0032. Moreover, the “fraction of imaged embryos annotated” value in assay [3] was found to be 0.833. Further, the “pronephric angle neck segment” value in assay [4] came to 0.941 ± 0.024.
